Screening data (PubChem)
A1 inhib = blocks A1 activity; MEF A1-2A-BIM cells, caspase-Glo luminescence, 3 h; percent of clofoctol signal, DMSO as zero; AID 2241; 0.51% of 21,000 active; caspase activation, % (concentration not given with the values);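 active = most replicate scores above 10, or exactly half above 10 with mean activity above 10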;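 also: effector caspase 3 and 7 activity cleaving a DEVD luciferin substrate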
BJeLR viab HTS = lowers viability of BJeLR cells. AID 2275. 0.64% of 30,000 active. BJeLR fibroblasts viability, CellTiterGlo ATP luminescence, 48 h; HRASV12, hTERT and SV40 LT/ST transformed. viability loss activity score, % (no concentration beside the values); in the data active = viability loss activity score above about 50%;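 also: higher score means fewer live cells and less ATP luminescence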
Large screens that a line does not name were inactive. Sampled rows, rich in hits. Any-hit rate of the full collection: about 0.89%.

O=C(CCn1c(SCc2cccc(F)c2)nc2ccccc2c1=O)NCCc1ccccc1	A1 inhib 19
C[C@H](CO)N1C[C@H](C)[C@H](CN(C)C(=O)Nc2ccc(C(F)(F)F)cc2)Oc2ccc(NS(=O)(=O)c3cccs3)cc2C1=O	A1 inhib 12
COc1cccc(CN2CCN(Cc3ccc(F)cc3)C2c2ccc(SC)cc2)c1 (stereo not given)	none (no result: A1 inhib)
O=C(CSc1nc2ccccc2c(=O)n1CCc1ccccc1)NCCc1ccccc1	none
O=C(Nc1ccccc1)OCC#Cc1ccc(-c2ccccn2)s1	none
CCOC(=O)C1=C(C2CC=CCC2)NC(=S)NC1C (stereo not given)	none
O=C1c2c(O)ccc(O)c2C(=O)c2c(NCCNCCO)ccc(NCCNCCO)c21	BJeLR viab HTS 110
CCc1ccc(N=Cc2c(O)n(-c3ccccc3)c(=O)c3ccccc23)cc1	A1 inhib 41
C=C1C(=O)O[C@H]2[C@H]1[C@@H](OC(=O)C(C)(O)CCl)C(OC(C)=O)/C(C(=O)OC)=C\CC[C@@]1(C)O[C@H]21 (stereo not given in full)	BJeLR viab HTS 50
C=C1C(=O)O[C@@H]2C3O[C@]3(C)CC/C=C(/C)CC[C@@H]12 (stereo not given in full)	none
CC(C)(C)OC(=O)N1CCC(CNS(=O)(=O)c2cccc3cccnc23)CC1	none (no result: A1 inhib)
CCN(CC)Cc1c(O)ccc2cc(-c3nc4ccccc4s3)c(=O)oc12	none (no result: A1 inhib)
CCc1ccc(N=Cc2c(O)[nH]c(=S)[nH]c2=O)cc1	none
O[C@H]1[C@H]2c3cc4c(cc3CN3CCC(=C[C@@H]1O)[C@H]23)OCO4	BJeLR viab HTS 63
Nc1ncnc2c1cnn2-c1ccccc1	none
FC(F)(F)c1ccc(NC(=S)N2CCn3cccc3C2c2cccs2)cc1 (stereo not given)	none
O=C(O)CCn1c(=O)n(CCC(=O)O)c2c(Cl)cc(Cl)cc21	none
Cc1ccc(-c2nc(-c3ccccc3)no2)cc1	none
O=C(CCc1nc2cccnc2n1-c1ccccc1)NCc1ccccc1	none (no result: A1 inhib)
COc1ccc(CC(=O)Nc2ccc3nc4n(c(=O)c3c2)CCCC4)cc1	none
COc1ccccc1C1CC(=O)NC(C)=C1C(=O)OC1CCCC1 (stereo not given)	none (no result: A1 inhib)
COc1ccccc1C1CC(=O)Nc2cc3c(cc21)CCC3 (stereo not given)	BJeLR viab HTS 51 (no result: A1 inhib)
CC1=CC(C)(C)N(S(=O)(=O)c2ccc(C)cc2)c2ccccc21	BJeLR viab HTS 57
CCn1cc(CN(Cc2ccccc2)C(=S)Nc2cc(C)ccc2C)c2ccccc21	none
O=C(NCCc1ccccn1)c1ccc2nccnc2c1	none
CN(C)/C=N/c1nnc(SCC(=O)c2ccc(F)cc2)s1	none
Cc1[nH]c2ccccc2c1Sc1ccccc1	A1 inhib 11
COc1cc2c(c(OC)c1OC)-c1ccc(OC)c(=O)cc1[C@@H](NC(C)=O)CC2	BJeLR viab HTS 60
N#Cc1c(C(F)(F)F)cc(-c2cccs2)nc1S/C=C/C(=O)c1ccccc1	BJeLR viab HTS 57
O=C(NC1CCCC1)c1nnc(Cc2ccc(Cl)cc2)o1	none (no result: A1 inhib)
O=C(CC12CC3CC(CC(C3)C1)C2)NC1CCN(Cc2ccccc2)CC1	none (no result: A1 inhib)
CCn1c2c(c3cc(C4CCCCC4)ccc31)CCCC2=O	none
Cc1noc(C)c1S(=O)(=O)N1CCC(C)CC1	none (no result: A1 inhib)
C/C=C(/C)C(=O)O[C@H]1C=C(CO)C(=O)[C@H](OC(=O)/C(C)=C/CO)[C@H]1C(C)C	BJeLR viab HTS 81
N#Cc1c(-c2ccccc2)cc(-c2cccs2)nc1SCS(=O)Cc1ccccc1 (stereo not given)	none
CCOC(=O)N1CCN(C(=O)c2cccn3c(=O)c4cc5ccccc5cc4nc23)CC1	none
CCCn1c(CCC(=O)N2CCc3ccccc3C2)nc2cccnc21	none (no result: A1 inhib)
CCOC(=O)c1ccc(NC(=O)c2oc3c(c2C)-c2nn(Cc4ccc(C)cc4)cc2CC3)cc1	A1 inhib 22
COc1cccc(-c2nc(-c3ccccc3)[nH]c2-c2cccc(OC)c2)c1	none
O=C(CCCn1c(=O)c2ccccc2n(CC(=O)c2ccc(F)cc2)c1=O)NC1CCCC1	none (no result: A1 inhib)
